PAFAH1B3 inh: inhibitors of human PAFAH1B3; Q15102; recombinant PAFAH1B3, FP-rhodamine probe, fluorescence polarization; inhibition, % at 3.39 µM; 340,000 compounds, 0.28% hits; AID 492972;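 active = inhibition above the screen-wide average of all tested compounds plus 3 SD, cut at about 25% in these data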;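 also: 0% = enzyme with DMSO only and 100% = wells lacking PAFAH1B3 protein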
Target sequence (Q15102 whole entry, looked up): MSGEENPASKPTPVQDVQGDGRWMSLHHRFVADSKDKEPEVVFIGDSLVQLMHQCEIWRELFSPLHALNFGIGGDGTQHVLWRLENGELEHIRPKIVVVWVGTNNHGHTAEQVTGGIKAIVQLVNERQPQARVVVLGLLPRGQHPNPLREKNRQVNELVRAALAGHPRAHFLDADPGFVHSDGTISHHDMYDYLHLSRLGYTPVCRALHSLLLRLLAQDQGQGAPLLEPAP
PP5 inh: PP5 (human) phosphatase inhibition; P53041; purified PP5c, OMFP substrate fluorescence; inhibition, % at 6.7 µM; 320,000 compounds, 0.18% hits;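 active = inhibition above the campaign's mean inhibition across all tested compounds plus 3 SD, cut at about 9.5% in these data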;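 also: 0% = DMSO only and 100% = 100 µM cantharidin control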
PP1 inh: PP1-alpha (human) inhibition in PP5 counter-screen; P62136; purified PP1alpha, OMFP fluorescence; inhibition, % at 6.7 µM; 320,000 compounds, 0.9% hits; AID 2235;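 active = inhibition above the mean inhibition of all tested compounds plus 3 SD, computed separately for each screening campaign, cut at about 15% in these data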
PAFAH2 FP inh: PAFAH2 (human) inhibition. inhibition, % at 3.39 µM. Q99487. AID 492956. 340,000 compounds, 0.99% hits. recombinant PAFAH2, FP-rhodamine activity probe, fluorescence polarization;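 active = inhibition above the mean over all tested compounds plus 3 SD, cut at about 30% in these data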;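 also: inhibitors block probe labeling of enzyme so polarization drops; 0% = enzyme with DMSO and 100% = wells lacking PAFAH2 protein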
pPAFAH FP inh: pPAFAH (human) enzyme inhibition; Q13093; recombinant pPAFAH, FP-rhodamine probe fluorescence polarization; inhibition, % at 3.39 µM; 330,000 compounds, 1.5% hits;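 active = inhibition above the mean inhibition across the screen plus 3 SD, cut at about 25% in these data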;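 also: inhibitors block binding of the rhodamine activity-based probe so polarization drops; 0% = enzyme with DMSO and 100% = wells lacking pPAFAH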
PAFAH1B2 inh: PAFAH1B2 (human) inhibition; 340,000 compounds, 1.2% hits; inhibition, % at 3.39 µM; recombinant PAFAH1B2, FP-rhodamine activity probe, fluorescence polarization; P68402;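 active = inhibition above the mean of all tested compounds plus 3 SD, cut at about 24% in these data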;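 also: 0% = enzyme with DMSO and 100% = wells lacking PAFAH1B2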
Target sequence (P68402 whole entry, looked up): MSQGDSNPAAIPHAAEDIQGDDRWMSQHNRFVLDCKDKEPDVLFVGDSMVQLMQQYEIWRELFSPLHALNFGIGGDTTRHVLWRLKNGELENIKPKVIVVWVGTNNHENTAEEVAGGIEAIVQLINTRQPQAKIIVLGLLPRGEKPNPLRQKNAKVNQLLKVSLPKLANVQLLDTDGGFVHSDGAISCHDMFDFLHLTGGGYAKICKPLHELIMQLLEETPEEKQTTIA
The depositor's hits bear a star; x = no result given. Most compounds without a hit are left out; they make up all but 3.4% or so of the library.

SMILES	PAFAH1B3 inh	PP5 inh	PP1 inh	PAFAH2 FP inh	pPAFAH FP inh	PAFAH1B2 inh
CCOc1ccccc1N(CC(=O)Nc1cc(OC)ccc1OC)S(C)(=O)=O	-5	2	-4	8	1	4
O=C(CCN1C(=O)/C(=C/c2ccccc2Cl)SC1=S)NNC(=O)c1ccccc1O	23	0	9	15	30*	5
O=C(Cn1cccc1C(=O)c1ccccc1)NCCN1CCOCC1	-6	1	0	-3	1	5
CC(=O)c1ccc2c3c(cccc13)C(=O)N(c1c(C)nn(C)c1C)C2=O	9	2	3	-3	0	3
COc1ccc(C(=O)Cn2c(Br)nc3c2c(=O)n(C)c(=O)n3C)cc1	-6	-1	-2	5	1	3
CC/C(=N\OC(=O)c1ccc(OC(C)C)cc1)c1ccc(C)cc1	0	4	2	9	29*	1
Cc1ccc(/C=C2/C(=O)ON=C2c2ccccc2)o1	6	1	-2	14	15	18
CCC(=O)Nc1cccc(C(=O)OCC(=O)c2ccccc2Cl)c1	5	2	-4	41*	3	-1
CC1(C)Nc2ccc(O)cc2-c2c1ssc2=S	7	3	2	10	26*	3
CCOCCCNC(=O)C(c1ccc(Cl)cc1)N1CCC2(CC1)OCCO2 (stereo not drawn)	2	0	1	-11	-1	1
CCc1ccc(C(=O)/C=C2\Sc3ccccc3NC2=O)cc1	5	3	-1	36*	17	4
CCN(Cc1ccccc1)c1ccc(/C=N/NC(=S)NC(C)C)cc1	13	1	2	0	22	26*
COc1ccc(NC(=S)N(CCCN2CCOCC2)C(C)c2cc3cccc(OC)c3o2)cc1 (stereo not drawn)	7	2	1	6	28*	-1
O=C(N/N=C/c1ccoc1)c1cc(Br)ccc1O	15	0	-1	12	33*	5
COc1ccc(/C=N/n2c(C)nc3sc(C)c(C)c3c2=O)cc1OC	3	-1	-4	5	-2	1
COc1ccc(C(=O)NC(=S)NCC2CCCO2)cc1 (stereo not drawn)	10	1	-1	-1	3	0
O=C1NC(=Nc2ccccc2)/C(=C/c2ccco2)S1	7	5	1	1	34*	-2
CN(C)S(=O)(=O)c1cc(NC(=O)COC(=O)C2COc3ccccc3O2)ccc1Cl (stereo not drawn)	7	2	-1	-2	5	8
COc1ccccc1-n1cnnc1SCC(=O)Nc1ncc(Cl)cc1Cl	-6	-4	-2	2	1	0
CN(C(=O)COC(=O)C1CCN(S(=O)(=O)c2ccc3c(c2)OCCO3)CC1)c1ccccc1	11	-4	-4	3	5	-3
CSc1ccc(CN(C)C(=O)c2ccc(S(=O)(=O)Nc3c(C)n(C)n(-c4ccccc4)c3=O)cc2)cc1	6	x	x	4	x	5
O=c1cc(-c2ccccc2)nc2cc(-c3ccco3)[nH]n12	3	1	5	-7	27*	1
Cc1cccn2c(Nc3ccccc3)c(-c3ccccn3)nc12	-3	0	12	3	16	1
Cc1ccc(S(=O)(=O)NC(=O)c2ccc(-c3ccc(-c4ccccc4)cc3)o2)c(C)c1	x	3	16*	x	15	x
O=[N+]([O-])c1cc(-c2csc(NCCc3nc4cc(C(F)(F)F)ccc4n3CCCO)n2)ccc1Cl	-1	4	5	-4	13	32*
SMILES	PAFAH1B3 inh	PP5 inh	PP1 inh	PAFAH2 FP inh	pPAFAH FP inh	PAFAH1B2 inh
O=[N+]([O-])c1cc(C(F)(F)F)ccc1Sc1nccn1Cc1ccccc1	9	5	4	3	7	70*
O=C(Nc1ccccn1)c1ccc(S(=O)(=O)N2CCCC2)cc1	4	1	-10	4	7	-1
CCCn1nc(NS(=O)(=O)c2cccc3nonc23)c2cc3cccc(C)c3nc21	3	5	12	13	29*	10
O=c1c2c(nc3cc(-c4ccc(Cl)cc4)[nH]n13)CCS2	5	1	0	20	16	32*
C=CCOc1ccc(NC(=O)C(=O)NCCCn2ccnc2)cc1	4	-3	-3	-3	2	4
COCCN1C(=O)c2ccc(C(=O)Nc3cccnc3)cc2C1=O	-1	0	0	0	-2	-2
O=C(COC(=O)c1c2ccccc2cc2ccccc12)Nc1ncc(C(F)(F)F)cc1Cl	-1	4	-2	-6	-4	2
N/C(=N\OC(=O)c1ccc(F)cc1)c1ccc(Br)cc1	3	1	-3	-1	-5	2
CC1CC(NC(=O)/C=C/C(=O)O)CC(C)(C)C1 (stereo not drawn)	4	0	-2	7	4	24*
COc1ccccc1/C=C/C=N/NC(=O)c1cc(-c2ccco2)[nH]n1	x	4	9	x	30*	x
COc1cc(NC(=O)c2ccccc2)c(OC)cc1NC(=O)CN1C(=O)NC2(CCCCC2)C1=O	0	-2	-4	-3	6	-1
Cc1cccc(NCc2ccc(Br)cc2)n1	-2	1	0	-12	4	30*
CN1C=CC=C/C1=C1\SC(=S)N(c2ccccc2)C1=O	-7	3	1	-7	0	2
O=C(NCCc1ccccn1)c1ccc(OC2CCN(CCc3ccccc3)CC2)cc1	-3	x	x	-2	x	-7
NC(=NCCc1ccc(Cl)cc1)NS(=O)(=O)c1ccc(F)cc1	10	1	0	0	3	49*
CC(=O)NC(Cc1c[nH]c2ccccc12)C(=O)OCC(=O)N1CCN(S(=O)(=O)c2ccc(Cl)cc2)CC1 (stereo not drawn)	0	x	x	1	x	88*
